Measurements taken from ChEMBL document CHEMBL3988442, “University of Dundee, Small-Polar-MMV Screening Library” (2021).
For some of these results: Entries with a potency or affinity are not part of this list.

What was measured:
Set-up in all cases: scale not given: direction of the effect not stated beside the values
[1] = target: Protein translocase subunit SecA (Escherichia coli (strain K12)) (UniProt P10408); test: Assay to Identify E. coli SecA ATPase Inhibitors; format: functional; details: 30 µM
[2] = target: T1, Ubiquitin-activating enzyme e1, putative (Leishmania donovani (strain BPK282A1)) (UniProt E9BSI1); test: Leishmania donovani Ubiquitin Activating Enzyme (LdE1); format: functional; details: 30 µM
T1 sequence (whole entry): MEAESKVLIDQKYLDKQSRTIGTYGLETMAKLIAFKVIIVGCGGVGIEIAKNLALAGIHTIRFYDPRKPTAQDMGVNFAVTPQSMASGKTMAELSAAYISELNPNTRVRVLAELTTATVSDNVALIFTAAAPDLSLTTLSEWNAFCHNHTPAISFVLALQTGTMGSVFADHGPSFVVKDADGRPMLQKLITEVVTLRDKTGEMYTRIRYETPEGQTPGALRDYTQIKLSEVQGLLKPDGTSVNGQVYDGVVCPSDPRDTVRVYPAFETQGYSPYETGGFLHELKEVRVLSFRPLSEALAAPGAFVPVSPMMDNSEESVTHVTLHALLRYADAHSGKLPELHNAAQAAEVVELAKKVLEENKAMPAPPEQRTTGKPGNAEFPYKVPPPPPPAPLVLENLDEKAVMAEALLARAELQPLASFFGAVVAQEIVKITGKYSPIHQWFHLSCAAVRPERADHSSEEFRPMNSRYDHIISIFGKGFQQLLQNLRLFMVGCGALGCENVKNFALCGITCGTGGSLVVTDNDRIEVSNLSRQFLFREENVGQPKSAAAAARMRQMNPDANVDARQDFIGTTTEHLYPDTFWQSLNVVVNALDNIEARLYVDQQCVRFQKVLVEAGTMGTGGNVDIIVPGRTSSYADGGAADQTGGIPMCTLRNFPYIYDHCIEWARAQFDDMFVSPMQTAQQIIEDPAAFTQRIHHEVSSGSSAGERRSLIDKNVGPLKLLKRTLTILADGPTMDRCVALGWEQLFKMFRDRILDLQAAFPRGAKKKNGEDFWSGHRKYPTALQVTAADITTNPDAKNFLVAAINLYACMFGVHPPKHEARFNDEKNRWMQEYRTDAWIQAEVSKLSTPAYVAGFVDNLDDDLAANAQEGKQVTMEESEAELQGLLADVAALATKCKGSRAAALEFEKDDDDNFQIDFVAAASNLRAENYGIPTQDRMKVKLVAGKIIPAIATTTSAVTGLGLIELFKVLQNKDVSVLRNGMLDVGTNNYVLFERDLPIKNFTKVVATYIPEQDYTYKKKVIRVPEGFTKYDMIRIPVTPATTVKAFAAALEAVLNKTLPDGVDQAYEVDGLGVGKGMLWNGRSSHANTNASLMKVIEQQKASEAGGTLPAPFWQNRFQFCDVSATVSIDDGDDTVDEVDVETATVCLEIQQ

[3] = target: AMP-activated protein kinase, AMPK (Homo sapiens) (UniProt P54646+O43741+P54619+Q9UGJ0+Q9Y478+Q13131+Q9UGI9); test: AMP-dependent Kinase enzyme assay. An in vitro enzyme assay that detects ADP turnover that is directly proportional to AMPK activity. This uses naive AMPK that is activated during the assay with MK-8722; format: functional; details: 30 µM
[4] = target: Sialic acid-binding Ig-like lectin 9 (Homo sapiens) (UniProt Q9Y336); test: Hs-Siglec9 ALPHAscreen SOP 20170721; details: 10 µM
Trypanosoma cruzi = test: Trypanosoma cruzi phosphomannomutase and mannose-1-phosphate guanylyltransferase assay; format: functional; details: 10 µM
[5] = target: T2, Arginase-2, mitochondrial (Homo sapiens) (UniProt P78540); test: in vitro enzyme assay to detect the production of urea directly proportional to the activity of Arginase II; format: functional; details: 33.3 µM; also: in the data most compounds retested in dose-response had high values
T2 sequence (whole entry): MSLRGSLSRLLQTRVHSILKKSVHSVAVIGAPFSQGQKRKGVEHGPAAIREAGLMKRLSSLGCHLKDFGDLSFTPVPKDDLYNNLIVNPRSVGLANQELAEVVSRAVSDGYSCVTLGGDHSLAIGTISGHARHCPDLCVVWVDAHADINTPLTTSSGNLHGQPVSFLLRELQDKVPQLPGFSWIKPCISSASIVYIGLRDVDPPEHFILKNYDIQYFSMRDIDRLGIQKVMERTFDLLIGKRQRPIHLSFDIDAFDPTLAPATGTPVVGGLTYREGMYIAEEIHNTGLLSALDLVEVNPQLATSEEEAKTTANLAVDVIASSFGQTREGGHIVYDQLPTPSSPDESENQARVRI

[6] = target: T3, Proteasome subunit beta (Trypanosoma cruzi) (UniProt O96673); test: Trypanosoma cruzi proteasome chymotrypsin-like activity (TcProtChymo) assay.; also: in the data most compounds retested in dose-response had high values; format: functional; details: 9.37 µM
T3 sequence (whole entry): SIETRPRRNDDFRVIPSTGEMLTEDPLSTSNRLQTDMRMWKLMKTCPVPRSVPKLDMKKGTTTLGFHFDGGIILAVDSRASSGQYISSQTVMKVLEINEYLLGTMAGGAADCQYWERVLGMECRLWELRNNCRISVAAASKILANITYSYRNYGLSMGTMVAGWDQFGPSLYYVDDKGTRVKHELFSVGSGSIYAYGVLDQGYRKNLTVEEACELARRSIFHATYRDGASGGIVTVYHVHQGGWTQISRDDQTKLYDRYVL

Homo sapiens = species on record: Homo sapiens; test: To identify inhibition of the IFN signalling (Jak-Stat) pathway via expression of an eGFP reporter gene under the control of an IFN-stimulated response element (ISRE) containing MxA promoter.; format: functional; details: 30 µM
[7] = target: T4, Tyrosyl-tRNA synthetase, putative (Trypanosoma cruzi (strain CL Brener)) (UniProt Q4DSP6); test: Trypanosoma cruzi tyrosyl tRNA synthetase (TcYRS) _High Tyrosine SOP; format: functional; details: 30 µM; also: in the data most compounds retested in dose-response had high values
T4 sequence (whole entry): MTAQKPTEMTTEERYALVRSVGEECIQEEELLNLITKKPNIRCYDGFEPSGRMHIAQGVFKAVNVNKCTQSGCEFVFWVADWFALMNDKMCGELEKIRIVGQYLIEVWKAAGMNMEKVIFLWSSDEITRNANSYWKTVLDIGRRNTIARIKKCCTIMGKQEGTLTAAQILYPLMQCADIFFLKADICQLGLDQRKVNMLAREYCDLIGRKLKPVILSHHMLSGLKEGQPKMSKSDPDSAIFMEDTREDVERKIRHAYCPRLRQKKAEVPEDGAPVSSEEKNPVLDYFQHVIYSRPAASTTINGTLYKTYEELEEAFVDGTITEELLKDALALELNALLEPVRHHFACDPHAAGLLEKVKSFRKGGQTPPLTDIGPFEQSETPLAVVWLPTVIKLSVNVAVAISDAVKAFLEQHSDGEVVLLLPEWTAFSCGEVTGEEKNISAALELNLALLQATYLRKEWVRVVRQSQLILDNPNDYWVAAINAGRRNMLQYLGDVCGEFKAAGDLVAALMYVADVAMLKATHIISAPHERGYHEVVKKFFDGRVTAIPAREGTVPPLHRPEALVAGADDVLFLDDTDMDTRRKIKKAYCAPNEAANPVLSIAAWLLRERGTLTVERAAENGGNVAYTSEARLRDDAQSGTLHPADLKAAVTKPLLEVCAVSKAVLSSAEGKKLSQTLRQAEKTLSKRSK

[8] = target: T4, Tyrosyl-tRNA synthetase, putative (Trypanosoma cruzi (strain CL Brener)); test: Trypanosoma cruzi tyrosyl tRNA synthetase (TcYRS) SOP; format: functional; details: 30 µM
[9] = target: Chromo domain-containing protein 1 (Saccharomyces cerevisiae (strain ATCC 204508 / S288c) (Baker's yeast)) (UniProt P32657); test: ScCHD-1 Enzyme Inhibition Assay; format: functional; details: 30 µM; also: in the data most compounds retested in dose-response had high values
Sequence of Chromo domain-containing protein 1 (Saccharomyces cerevisiae (strain ATCC 204508 / S288c) (Baker's yeast)) (P32657 whole entry, the tested form may be a part): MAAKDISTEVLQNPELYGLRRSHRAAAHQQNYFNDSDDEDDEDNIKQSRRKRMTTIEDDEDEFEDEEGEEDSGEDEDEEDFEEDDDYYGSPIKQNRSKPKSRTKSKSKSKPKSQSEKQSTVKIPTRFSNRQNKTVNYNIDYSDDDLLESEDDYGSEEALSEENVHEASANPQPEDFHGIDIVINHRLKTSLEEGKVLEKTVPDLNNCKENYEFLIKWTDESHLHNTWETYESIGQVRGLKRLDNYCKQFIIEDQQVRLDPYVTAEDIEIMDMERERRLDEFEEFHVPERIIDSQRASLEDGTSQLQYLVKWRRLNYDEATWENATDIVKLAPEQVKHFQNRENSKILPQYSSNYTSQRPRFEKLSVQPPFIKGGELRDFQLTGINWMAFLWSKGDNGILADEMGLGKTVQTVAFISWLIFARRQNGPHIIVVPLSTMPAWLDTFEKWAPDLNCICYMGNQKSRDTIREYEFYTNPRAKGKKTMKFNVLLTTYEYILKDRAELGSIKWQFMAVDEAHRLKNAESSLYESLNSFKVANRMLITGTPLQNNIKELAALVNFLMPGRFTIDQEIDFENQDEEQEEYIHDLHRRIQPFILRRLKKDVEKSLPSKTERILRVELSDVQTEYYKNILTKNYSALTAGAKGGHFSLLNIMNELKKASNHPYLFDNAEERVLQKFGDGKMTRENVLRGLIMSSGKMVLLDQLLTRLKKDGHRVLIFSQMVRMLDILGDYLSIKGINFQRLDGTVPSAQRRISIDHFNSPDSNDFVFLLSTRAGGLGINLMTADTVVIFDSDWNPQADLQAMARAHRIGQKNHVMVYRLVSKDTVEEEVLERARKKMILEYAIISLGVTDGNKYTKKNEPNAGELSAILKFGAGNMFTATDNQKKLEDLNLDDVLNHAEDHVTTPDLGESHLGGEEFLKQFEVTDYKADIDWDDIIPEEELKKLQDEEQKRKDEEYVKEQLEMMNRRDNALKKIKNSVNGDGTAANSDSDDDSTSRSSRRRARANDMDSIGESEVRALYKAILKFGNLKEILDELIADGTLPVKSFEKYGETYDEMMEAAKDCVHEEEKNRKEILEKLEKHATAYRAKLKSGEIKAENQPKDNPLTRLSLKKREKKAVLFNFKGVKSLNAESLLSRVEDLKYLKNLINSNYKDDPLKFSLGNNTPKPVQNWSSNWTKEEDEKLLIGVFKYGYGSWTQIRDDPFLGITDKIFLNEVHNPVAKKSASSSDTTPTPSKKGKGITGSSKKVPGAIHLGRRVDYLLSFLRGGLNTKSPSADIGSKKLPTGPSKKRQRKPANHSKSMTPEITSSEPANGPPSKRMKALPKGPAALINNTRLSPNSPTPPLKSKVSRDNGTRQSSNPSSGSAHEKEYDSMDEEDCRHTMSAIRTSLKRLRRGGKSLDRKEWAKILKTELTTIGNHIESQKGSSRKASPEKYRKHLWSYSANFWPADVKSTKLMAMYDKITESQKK

Sequence of Sialic acid-binding Ig-like lectin 9 (Homo sapiens) (Q9Y336 whole entry): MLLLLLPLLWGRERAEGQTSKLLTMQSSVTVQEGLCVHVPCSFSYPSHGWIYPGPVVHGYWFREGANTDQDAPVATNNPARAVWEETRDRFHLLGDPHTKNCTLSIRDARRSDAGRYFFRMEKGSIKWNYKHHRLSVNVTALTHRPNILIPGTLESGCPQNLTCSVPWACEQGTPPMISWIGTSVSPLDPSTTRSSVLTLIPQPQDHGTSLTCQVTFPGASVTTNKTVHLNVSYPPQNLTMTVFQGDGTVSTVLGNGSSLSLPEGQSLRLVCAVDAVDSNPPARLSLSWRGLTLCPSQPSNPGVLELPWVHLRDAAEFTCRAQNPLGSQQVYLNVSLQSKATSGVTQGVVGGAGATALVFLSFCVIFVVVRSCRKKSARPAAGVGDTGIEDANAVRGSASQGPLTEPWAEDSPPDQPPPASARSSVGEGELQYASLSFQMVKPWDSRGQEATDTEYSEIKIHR
Sequence of Protein translocase subunit SecA (Escherichia coli (strain K12)) (P10408 whole entry): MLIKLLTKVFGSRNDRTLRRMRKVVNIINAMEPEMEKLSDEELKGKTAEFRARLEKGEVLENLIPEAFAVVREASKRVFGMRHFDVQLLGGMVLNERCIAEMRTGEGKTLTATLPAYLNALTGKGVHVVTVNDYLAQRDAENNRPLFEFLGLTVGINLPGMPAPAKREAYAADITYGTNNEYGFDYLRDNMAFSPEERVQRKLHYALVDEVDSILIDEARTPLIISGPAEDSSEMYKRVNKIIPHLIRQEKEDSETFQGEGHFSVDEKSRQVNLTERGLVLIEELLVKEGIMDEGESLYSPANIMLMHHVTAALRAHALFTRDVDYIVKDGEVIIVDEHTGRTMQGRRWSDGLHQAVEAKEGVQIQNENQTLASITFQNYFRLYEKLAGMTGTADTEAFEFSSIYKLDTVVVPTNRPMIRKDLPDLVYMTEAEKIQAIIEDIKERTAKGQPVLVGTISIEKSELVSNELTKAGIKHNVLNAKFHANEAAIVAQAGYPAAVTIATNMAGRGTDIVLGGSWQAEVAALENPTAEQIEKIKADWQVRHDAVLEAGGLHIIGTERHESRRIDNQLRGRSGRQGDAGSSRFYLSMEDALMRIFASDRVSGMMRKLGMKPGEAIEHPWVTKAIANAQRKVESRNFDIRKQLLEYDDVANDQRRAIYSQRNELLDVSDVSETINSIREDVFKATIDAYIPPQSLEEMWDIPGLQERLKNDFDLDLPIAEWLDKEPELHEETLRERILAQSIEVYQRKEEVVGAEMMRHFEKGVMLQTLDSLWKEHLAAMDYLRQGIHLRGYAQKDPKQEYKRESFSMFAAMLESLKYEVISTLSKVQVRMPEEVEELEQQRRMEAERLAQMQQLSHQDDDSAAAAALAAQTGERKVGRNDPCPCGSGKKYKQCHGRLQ

Row | SMILES | Percent Effect [1] | Percent Effect [2] | Percent Effect [3] | Percent Effect [4] | Percent Effect (Trypanosoma cruzi) | Percent Effect [5] | Percent Effect [6] | Percent Effect (Homo sapiens) | Percent Effect [7] | Percent Effect [8] | Percent Effect [9]
1 | Cc1nc(C2(NCC(=O)NCCc3cccs3)CCCC2)no1 | -2.85% | 7.89% | -3.1% | 0.327% | -4.38% | -9.47% | 15.1% | 6.74% | 2.13% | 15.6% | -1.92%
2 | COc1ccccc1S(=O)(=O)N1CCC(Oc2cccnn2)CC1 | -5.78% | -5.48% | -9.71% | -3.66% | -4.11% | -0.909% | 3.9% | 16.2% | -1.07% | -2.5% | -1.62%
3 | COc1ccc(OC)c(NC(=O)NCC(O)c2ccc(F)c(F)c2)c1 (configuration not stated) | -0.0799% | 8.86% | 8.98% | -1.21% | -5.44% | 3.23% | 15.6% | 9.13% | -1.04% | 5.06% | -21.5%
4 | COc1cc(N2C[C@@H]3COC[C@]3(COCc3cccc(C)n3)C2)ncn1 | -0.6% | 2.7% | 3.71% | 5.38% | 4.79% | 0.955% | 17.7% | 27.6% | 1.08% | 2.56% | 2.03%
5 | CCNC(=O)N(C)C(c1cccc(F)c1)c1ccccn1 (configuration not stated) | -4.06% | 2.6% | 8.62% | 13% | 5.43% | -2.49% | 9.46% | 21.3% | 7.77% | 21.9% | -6.09%
6 | N#Cc1ccccc1CN1CCCCC1Cn1cncn1 (configuration not stated) | -0.27% | 13.5% | -13.3% | -8.54% | -5.38% | 0% | -0.54% | 15.9% | 9.36% | 13.6% | -5.63%
7 | Cc1cc(C)n(C2CN(CC(=O)N3CCOCC3)C2)n1 | -2.95% | 1.27% | 6.75% | 3.92% | 0.103% | 3.66% | 11.2% | -2% | 10.4% | 7.59% | 0.125%
8 | CCCNC(=O)c1cnc(N(C)C)nc1COC | -3.99% | 9.33% | 7.82% | 8.88% | 2.75% | -2.99% | 8.69% | 13.2% | 1.06% | 10.3% | -3.99%
9 | CC(C)c1ncc(CN2C[C@@H](CN3CCC(CO)CC3)[C@@H](CO)C2)cn1 | -3.44% | 8% | -6.42% | 4.65% | 3.02% | 1.56% | 19.7% | 10.9% | 3.83% | 11.1% | -4.15%
10 | CCOc1cccc(NS(=O)(=O)c2cc(C)c(C(=O)O)s2)c1 | -6.74% | 8.11% | -13.3% | 45.6% | 7.72% | 19.1% | 6.27% | -0.127% | -10.8% | -3.7% | -13.9%
11 | CCOc1cccc2c1OCC(C(=O)NS(=O)(=O)c1ccc(Cl)cc1)=C2 | -8.58% | -2.7% | 102% | 7.55% | -5% | -5.61% | -2.52% | 18.9% | -23.1% | -33.3% | -6.64%
12 | Cc1nc(C2CCCN(C(=O)c3cccc4c3OCO4)C2)no1 (configuration not stated) | -0.923% | 11.4% | 6.75% | 0.303% | -5.03% | -3.23% | 19.9% | 3.42% | 4.17% | 10.1% | -23.7%
13 | COCCN(C)C(=O)c1ccc(OC)cc1O | -7.04% | 0% | 0.346% | 2.75% | -4.17% | 2.4% | 18.2% | 8.7% | 4.17% | 8.64% | 3.68%
14 | CCn1nc(C)c(CNC(=O)c2cn(CCC3CCCCN3)nn2)c1C (configuration not stated) | -5.31% | 2.67% | 0.29% | 4.73% | 1.27% | 5.21% | 9.77% | -25.2% | 7.1% | 16.1% | -5.55%
15 | CCN1CCC2(CC1)CC(NC(=O)NC)c1cc(C)ccc12 (configuration not stated) | -3.84% | 13.3% | 6.34% | 6.37% | 5.21% | -56.5% | 10.9% | -24.6% | 4.17% | 7.5% | -5.82%
16 | Cc1nc(CN2CCCn3c(nc(Cn4ccnc4)cc3=O)C2)cs1 | -3.95% | 12% | 7.35% | 0.752% | -0.393% | 1.23% | 5.36% | -26.2% | -1.06% | 0% | -4.76%
17 | O=C(CN1CCCCC1Cn1cncn1)NC1CCN(C2CC2)CC1 (configuration not stated) | -0.975% | -2.7% | -4.13% | 22.5% | 3.28% | -1.43% | 5.86% | 2.27% | 2.65% | 7.32% | -11.3%
